Values joined by “and” are separate entries in the source; they are usually repeats but may differ in a detail not shown here. Equal values may be shown once. The panel holds about 83,000 compounds, 20% with a hit somewhere; the sample as a whole holds those more often.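 Each cell line was grown in a 96-well plate and treated with one concentration of compound for 48 hours. Values below 10 were considered active.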 Where a structure was tested more than once in an assay, its records may differ in their call. Active and inactive are the calls of the source.
These molecules were tested on MOLT-4 leukemia (assay: NCI-60 one-dose screen, 48 h (100 = growth as untreated, 0 = no growth, -100 = all killed)). Details: 10 µM unless noted.
Experimental: Growth inhibition of the MOLT-4 human tumor cell line is measured as a screen for anti-cancer activity. Cells are grown in 96 well plates and exposed to the test compound for 48 hours. Compounds are tested at a single concentration, which is 10^-5 M for most compounds. The reported endpoint is percent growth (GI% or GIPRCNT), where numbers from 0 - 100% represent growth inhibition, and numbers from -100% - 0 represent cell death. For example, a value of 40 represents 60% growth inhibition. A value of 0 means no net growth occurred over the course of the experiment. A value of -40 indicates 40% of cells at the beginning of the experiment died by the end of the experiment. A value of -100 means all cells are dead at the end of the experiment.
NCI-60 Human Tumor Cell Lines Screen was performed using the standard one-dose NCI protocol, which is described in more detail at https://dtp.cancer.gov/discovery_development/nci-60/default.htm.
Compounds with GIPRCNT values below 10 were considered active. Activity score was based on GIPRCNT using the following formula: […]
Score is 0 for GIPRCNT values of 100 or above, 50 for GIPRCNT values of 0, and 100 for GIPRCNT values of -100.
With `CCOP(=O)(OCC)C(=O)N(CC)CC` the growth was 114% (inactive).
With `CCCCCCCCCCCCCCCCCCn1cc[n+](C)c1` the growth was 16.8% (inactive) and 9.25% (active).
`O=C(CBr)OCCOC(=O)CBr` was tested, and the growth was 64.1% (inactive).
For `CCCCS(=O)(=O)Cl`, the growth was 116% (inactive).
In the case of `C[C@]12C[C@H](c3ccoc3)OC(=O)[C@H]1CC[C@@]1(C)[C@@H]2[C@H]2C=C[C@]1(O)C(=O)O2`, the growth is reported as 96% (inactive).
With `C[C@]12CC[C@@H](OC(=O)N(CCCl)N=O)C[C@@H]1CC[C@@H]1[C@@H]2CC[C@]2(C)C(=O)CC[C@@H]12` the growth was 29.1% (inactive).
`COCC1OC2OC3C(COC)OC(OC4C(COC)OC(OC5C(COC)OC(OC6C(COC)OC(OC7C(COC)OC(OC8C(COC)OC(OC1C(O)C2O)C(O)C8O)C(O)C7O)C(O)C6O)C(O)C5O)C(O)C4O)C(O)C3O` (stereo not given) (tested in a mixture with another compound) was tested, and the growth was 99.6% (inactive).
With `C#COc1cccc(Nc2ncnc3cc(NC(=O)CF)ccc23)c1` the growth was 5.47% [6.25 µM] (active).
With `O=C(O)c1ccccc1N(CCO)CCCl` the growth was 98.3% (inactive).
With `CC(C)COC(=O)Cc1ccccc1` the growth was 103% (inactive).
With `O=C(Cc1ccccc1)NC(O)C(Cl)(Cl)Cl` (stereo not given) the growth was 96.1% (inactive).
`O=P1(N(CCCl)CCCl)NCCCO1` (stereo not given) was tested, and the growth was 96.8% (inactive).
In the case of `O=S(=O)(F)c1cccc(Cl)c1C[P+](c1ccccc1)(c1ccccc1)c1ccccc1`, the growth is reported as 112% (inactive).
In the case of `N#Cc1ccc(Cl)cc1`, the growth is reported as 92.5% (inactive).
With `N#CC(C#N)=Cc1cccc(F)c1` the growth was 97.9% (inactive).
`C(=NC1CCCCC1)=NC1CCCCC1` was tested, and the growth was 101% (inactive) and 86.1% (inactive).
In the case of `C=C1C(=O)OC2CC3(C)OC3C3OC3C3=CC(OC3=O)C12` (stereo not given), the growth is reported as -30.3% (active) and 58.3% (inactive).
`Cc1ccc(S(=O)(=O)n2cc([C@@]3(O)C[C@H](CSC#N)OC3=O)c3ccccc32)cc1` was tested, and the growth was 7.16% (active).
In the case of `C=C[Se]CC(=O)/C=C/c1ccccc1`, the growth is reported as 79.5% (inactive).
With `N#CCCc1ccccc1` the growth was 94.5% (inactive).
With `CC[C@H](C)[C@H](NC(=O)c1ncccn1)C(=O)N(C)[C@H](C[C@@H](OC(C)=O)c1nc(C(=O)N[C@@H](Cc2ccccc2)C[C@H](C)C(=O)OC)cs1)C(C)C` the growth was 20.2% (inactive).
`CCC1(NC(=O)c2cc(F)c(F)c(F)c2F)C(=O)NC(=O)N(C(C)C)C1=O` (stereo not given) was tested, and the growth was 55% (inactive).
In the case of `CN(C)c1ccc(C=C2C(=O)NC(=O)NC2=O)cc1`, the growth is reported as 98.7% (inactive).
In the case of `Cc1cc(N)ccc1N`, the growth is reported as 107% (inactive).
`CN1C2CCC1[C@@H](COC(=O)c1ccccc1)[C@@H](O)C2` (stereo not given in full) was tested, and the growth was 97.8% (inactive).
In the case of `COc1ccc(N)cc1N`, the growth is reported as 163% (inactive).
`CC1=CC(=O)CCC12CCOC2=O` (stereo not given) was tested, and the growth was 107% (inactive).
In the case of `O=C(NCCCN1CC1)Nc1cccc2ccccc12`, the growth is reported as 103% (inactive) and 83.7% (inactive).
With `C[N+]12CCC34C5=CC(=O)C(=O)C=C5[N+]5(C)C(=O)CC6OCC=C(C1)C(CC32)C6C45` (stereo not given) the growth was 102% (inactive).
`Clc1ccc(COC(Cn2ccnc2)c2ccc(Cl)cc2Cl)c(Cl)c1` (stereo not given) was tested, and the growth was 41.5% (inactive) and 45.3% (inactive).
With `CSc1cc(/C=C(\C)[C@@H]2C[C@@H]3O[C@]3(C)CCC[C@H](C)[C@H](O)[C@@H](C)C(=O)C(C)(C)[C@@H](O)CC(=O)O2)n(CCNC(=O)OC(C)(C)C)n1` the growth was 42.7% (inactive).
`C/C=C(/C)C(=O)O[C@H]1CC[C@@]2(C)[C@@H]3CC[C@H]4[C@]5(O)C[C@H](O)[C@@]6(O)[C@@H](CN7C[C@@H](C)CC[C@H]7[C@@]6(C)O)[C@]5(O)C[C@@]42O[C@@]13O` was tested, and the growth was 112% (inactive).
`c1ccc2c(c1)sc1ccccc12` was tested, and the growth was 104% (inactive).
`CC(=O)OC1CC2(O)C(CCC3(C)C(c4ccc(=O)oc4)CCC32O)C2(C)CCC(OC3OC(CO)C(O)C(O)C3O)C=C12` (stereo not given) was tested, and the growth was -19.6% (active).
With `COc1cc(C2C3=C(CCCC3=O)N(CCO)c3cc4c(cc32)CCC4)cc(OC)c1OC` (stereo not given) the growth was 93.5% (inactive).
For `C[C@]12CC[C@H]3[C@@H](CC=C4c5nc(N)sc5CC[C@@]43C)[C@@H]1CC[C@@H]2O`, the growth was 103% (inactive).
In the case of `NC(=O)Oc1cc(OC(N)=O)cc(N(CCCl)CCCl)c1`, the growth is reported as 13.1% (inactive).
In the case of `CCCC(C)SP(=S)(SC(C)CCC)SC(C)CCC` (stereo not given), the growth is reported as 110% (inactive).
In the case of `O=C(Cc1ccccc1)c1ccccc1`, the growth is reported as 107% (inactive).
For `Oc1ccccc1C=NCCN=Cc1ccccc1O.[Fe]`, the growth was 30.7% (inactive).

Source: PubChem BioAssay (NCI)
